High-throughput results (PubChem BioAssay)
UHRF1 binding – UHRF1 methylated DNA binding inhibitors, primary screen, counter-screen for MBD2 inhibitor project, biochemical, TR-FRET, human UHRF1, single concentration; UHRF1 binding to methylated oligo; E3 ubiquitin-protein ligase UHRF1 (Homo sapiens), Q96T88; inhibition, % at 4.4 µM; 370,000 tested, 0.75% active; AID 687016, 2013; in the data active = inhibition above about 21%;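 note: UHRF1 SRA domain binding a hemimethylated CpG hairpin DNA probe; 0% = median of test compound wells and 100% = reference inhibitor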
TCR-CD3 inh – inhibitors of human TCR-CD3 interaction, primary screen, biochemical, fluorescence, TAMRA-labeled TCR probe; T-cell receptor (TCR); inhibition, % at 9.4 µM; 360,000 tested, 0.37% active; AID 651800, 2012; in the data active = inhibition above about 19%;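 note: recombinant mutant TCR 2C K166C tagged with TAMRA read by polarization; 0% = receptor in buffer alone and 100% = receptor with positive control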
MBD2 DNA inh – inhibitors of MBD2 binding to methylated DNA, primary screen, biochemical, TR-FRET, DNA-binding domain, human. Methyl-CpG-binding domain protein 2 (Homo sapiens), Q9UBB5. MBD2 binding to methylated oligonucleotide. inhibition, % at 4.4 µM. 370,000 tested, 0.31% active. AID 686964, 2013; in the data active = inhibition above about 13%
LEDGF integ inh – blockers of LEDGF/p75-dependent integrase strand transfer – biochemical, TR-FRET, high throughput, primary screen; TR-FRET IN-LEDGF/p75 DNA integration, Eu/Cy5; inhibition, % at 3.7 µM; 370,000 tested, 0.64% active; AID 743269, 2014;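 active = inhibition above the screen-wide mean plus 3 SD, cut at about 13% in these data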;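 note: signal is the Cy5 over europium emission ratio at 671 and 618 nm; 0% = plate median of compound wells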
Rin1 Abl inh – inhibitors of Rin1-Abl protein binding, primary screen, biochemical, TR-FRET | Tyrosine-protein kinase ABL1 (Homo sapiens) + Ras and Rab interactor 1 (Homo sapiens), … | inhibition, % at 7.35 µM | 360,000 tested, 0.4% active; in the data active = inhibition above about 5%, passing the limit was not always enough
* = called active by the depositor. Sampled rows, rich in hits. Any-hit rate of the full collection: about 2%.

`COc1ccc(-c2nc3cc(C)c(Br)c(C)n3c2Cc2ccccc2C(F)(F)F)cc1OC` gave UHRF1 binding 25*, TCR-CD3 inh -3, MBD2 DNA inh 7 and LEDGF integ inh -2.
`CCC(=O)c1ccc(OCc2ccccc2)c(OC)c1` gave UHRF1 binding 2, TCR-CD3 inh -4, MBD2 DNA inh -4, LEDGF integ inh -1 and Rin1 Abl inh 0.
O=C(Nc1ccc2c(c1)OCO2)c1cccc(F)c1 was read as UHRF1 binding 0, TCR-CD3 inh 2, MBD2 DNA inh 5, LEDGF integ inh 1 and Rin1 Abl inh -1.
`O=C(Oc1cc2oc(=O)c3c(c2cc1Cl)CCCC3)c1ccco1` gave UHRF1 binding 24*, TCR-CD3 inh 3, MBD2 DNA inh 12, LEDGF integ inh 1 and Rin1 Abl inh -2.
O=C(c1nc2ccccn2c1CNCCCn1cccn1)N1CCCC1 was read as UHRF1 binding 24*, TCR-CD3 inh 3, MBD2 DNA inh 7, LEDGF integ inh 2 and Rin1 Abl inh -3.
Screening NS(=O)(=O)c1ccc(N2C(=O)CCCC2=O)cc1 returned UHRF1 binding 3, TCR-CD3 inh -8, MBD2 DNA inh -1, LEDGF integ inh 3 and Rin1 Abl inh -6.
Cc1ccc2cc(CN(CC3CCCO3)S(=O)(=O)c3ccccc3)c3nnnn3c2c1 (stereo not drawn) was read as UHRF1 binding 21*, TCR-CD3 inh 4, MBD2 DNA inh -6, LEDGF integ inh -2 and Rin1 Abl inh 3.
C[C@H](CS)C(=O)N1CCC[C@H]1C(=O)O was read as UHRF1 binding 1, TCR-CD3 inh 0, MBD2 DNA inh 3, LEDGF integ inh 84* and Rin1 Abl inh 0.
Screening c1ccc(CC2CCN(c3nc4ccccc4n4nnnc34)CC2)cc1 returned UHRF1 binding 0, TCR-CD3 inh 33*, MBD2 DNA inh 2, LEDGF integ inh -2 and Rin1 Abl inh 0.
`Cc1sc(NC(=O)C2=COCCO2)nc1-c1ccc(F)cc1` gave UHRF1 binding 5, TCR-CD3 inh -4, MBD2 DNA inh 4, LEDGF integ inh -7 and Rin1 Abl inh -1.
For Cc1cc(NC(=O)CSc2nnc(-c3ccccc3)n2C)no1 the results were UHRF1 binding 2, TCR-CD3 inh 1, MBD2 DNA inh 2, LEDGF integ inh 4 and Rin1 Abl inh 5.
Screening O=C(c1ccc(S(=O)(=O)N2CCc3ccccc3C2)cc1)N1CCCCC1 returned UHRF1 binding -3, TCR-CD3 inh 3, MBD2 DNA inh 3, LEDGF integ inh 2 and Rin1 Abl inh 1.
COc1ccc(/C=N/N2C(=O)CSC2=S)cc1 was read as UHRF1 binding 63*, TCR-CD3 inh 5, MBD2 DNA inh 0, LEDGF integ inh 1 and Rin1 Abl inh 0.
COc1cccc(/C=N/NC(=O)NC23CC4CC(CC(C4)C2)C3)c1O was read as Rin1 Abl inh 8.1*.
For CCOC(=O)c1cc(NC(=O)Cc2ccc(S(=O)(=O)N3CCOCC3)s2)cc(C(=O)OCC)c1 the results were UHRF1 binding 26*, TCR-CD3 inh 2, MBD2 DNA inh 9, LEDGF integ inh 2 and Rin1 Abl inh 4.
For COc1ccccc1C(=O)COC(=O)c1ccc(N(C)C)cc1 the results were UHRF1 binding 100*, TCR-CD3 inh -4, MBD2 DNA inh 3, LEDGF integ inh 1 and Rin1 Abl inh 1.
For CSc1ccc(/C=C/C(=O)c2ccc(NC(=O)Cc3ccccc3)cc2)cc1 the results were UHRF1 binding -3, TCR-CD3 inh 51*, MBD2 DNA inh -1, LEDGF integ inh 3 and Rin1 Abl inh -1.
CC(C)(C)OC(=O)N1CCC[C@@H]1C(=O)N1CCC[C@@H]1C(=O)NCc1ccccc1 was read as UHRF1 binding 16, TCR-CD3 inh 3, MBD2 DNA inh 15* and LEDGF integ inh 2.
Screening CC(=O)N1CCN(c2ccc(NCc3ccccc3)cc2)CC1 returned UHRF1 binding -1, TCR-CD3 inh 5, MBD2 DNA inh -5, LEDGF integ inh 12 and Rin1 Abl inh -2.
For c1ccc(-c2noc(C3CCC3)n2)nc1 the results were UHRF1 binding 25*, TCR-CD3 inh 2, MBD2 DNA inh 11, LEDGF integ inh 1 and Rin1 Abl inh 1.
COc1ccc(C2/C(=C(/O)c3ccc(C)cc3)C(=O)C(=O)N2CCCN2CCOCC2)cc1 (stereo not drawn) was read as UHRF1 binding -2, TCR-CD3 inh 7, MBD2 DNA inh 0, LEDGF integ inh 1 and Rin1 Abl inh 0.
Screening CN(C)c1ccc(-c2ccnc3c2CC(C)(C(=O)NCc2ccco2)O3)cc1 (stereo not drawn) returned UHRF1 binding -2, TCR-CD3 inh 2, MBD2 DNA inh 0, LEDGF integ inh 0 and Rin1 Abl inh -5.
CCc1nnc(NC(=O)CN2CCN(C(=O)c3ccccc3)CC2)s1 was read as UHRF1 binding 24*, TCR-CD3 inh 5, MBD2 DNA inh 12, LEDGF integ inh 0 and Rin1 Abl inh 0.
`N#C/C(=C\c1c(N2CCOCC2)nc2ccccn2c1=O)C(=O)NC1CCS(=O)(=O)C1` (stereo not drawn) gave UHRF1 binding -1, TCR-CD3 inh 4, MBD2 DNA inh -11, LEDGF integ inh -1 and Rin1 Abl inh -4.
For CCC(=O)c1ccc(OCc2cn(CC(=O)c3ccc(O)cc3)nn2)cc1 the results were UHRF1 binding 22*, TCR-CD3 inh 4, MBD2 DNA inh 8, LEDGF integ inh 7 and Rin1 Abl inh 0.
COc1ccc(C2C(C#N)=C(N)Oc3c2c(C)nn3-c2ccccc2)cc1Cn1nc(C)c([N+](=O)[O-])c1C (stereo not drawn) was read as UHRF1 binding -4, TCR-CD3 inh -2, MBD2 DNA inh -6, LEDGF integ inh -1 and Rin1 Abl inh -4.
CC(=O)Nc1cccc(-c2ccnc3c2CC(C(=O)Nc2ccc(Cl)cc2)O3)c1 (stereo not drawn) was read as UHRF1 binding 2, TCR-CD3 inh -3, MBD2 DNA inh 2, LEDGF integ inh 2 and Rin1 Abl inh 1.
Screening COc1ccc(/C=N/Nc2ncnc(Cl)c2N)cc1OC returned UHRF1 binding -4, TCR-CD3 inh 8, MBD2 DNA inh -6, LEDGF integ inh -2 and Rin1 Abl inh -2.
Cc1cc(C)nc(NCC(O)CNc2ccccc2Cl)n1 (stereo not drawn) was read as UHRF1 binding 23*, TCR-CD3 inh 4, MBD2 DNA inh 9, LEDGF integ inh -1 and Rin1 Abl inh -2.
`COC(=O)c1ccc(CN(C)S(=O)(=O)c2cccs2)cc1` gave UHRF1 binding -1, TCR-CD3 inh 4, MBD2 DNA inh -1, LEDGF integ inh -3 and Rin1 Abl inh 1.
